Here are results for 40 compounds from PubChem BioAssay (Tox21).

The structures appear in SMILES notation. Active and inactive are the calls of the source. A call without a number means that no potency is given here. Calls follow the shape of the dose curve; as a rule, active = well fitted curve in the direction sought with a large enough effect in the repeat runs; inconclusive = weak or mixed curves; inactive = flat fitted curve, though single readings scatter.

A short description of the test: qHTS assay to test for compound auto fluorescence at 460 nm (blue) in HEK293 cell free culture (AID 720681). Conditions: cell-free medium, autofluorescence 405/460 nm (blue); series mostly up to 91.3 µM. The text has this:
U.S. Tox21 Program National Center for Advancing Translational Sciences [NCATS] NIH Chemical Genomics Center [NCGC] U.S. Environmental Protection Agency [EPA] National Institutes of Environmental Health Sciences [NIEHS] National Toxicology Program [NTP] U.S. Food and Drug Administration [FDA] Tox21 Assay Overview: Compound auto fluorescence often interferes with screening of the compound library against various biological targets and signaling pathways. Some of these compounds may have fluorophoric properties. Such properties may interfere with the assay outputs resulting in false positives and/or negatives. To decrease such complications and ensure the compound activities are relevant in terms of biological response, the Tox21 10K compound library was screened for auto fluorescence. From the fluorophores used as reporter signals in our screening assays, the auto fluorescence equivalencies of compounds against three fluorophores have been evaluated: Triamterene, Fluorescein and Rose Bengal sodium for blue, green and red fluorescence, respectively. The fluorescence intensities were measured using Excitation/Emission wavelengths at 405/460nm, 485/535nm and 540/590nm for blue, green and red labels, respectively. This assay includes the blue fluorescence data.
Tox21 Assay Protocol Summary: 5 uL of culture medium (DMEM containing 10% FBS) per well was dispensed into black wall/clear bottom 1536-well plates using a Multidrop Combi Dispenser (ThermoFisher Scientific, Waltham, MA). After 23 nL compound or DMSO vehicle was transferred into assay plate by a pintool work station (Kalypsys, San Diego, CA), fluorescence intensities in the assay plates were measured by an Envision (PerkinElmer, Shelton, CT) plate reader using three labels for measuring blue, green and red fluorescence at […] 460, 535 and 590nm respectively.
Background: qHTS replaces the single test concentration by a dilution series.
Regarding `CCN(CC)CCNC(=O)c1ccc(N)cc1`, the Potency result was “inactive”. On to `OB(O)O`, for which the Potency result was “inactive”. Then `O=C(O)C1=NN(c2ccc(S(=O)(=O)O)cc2)C(=O)C1`, with “inactive”; and `CC(=O)Nc1ccc(CC(=O)O)cc1`, with “inactive”. Under `C=C(CC(=O)O)C(=O)O` stands “inactive”; under `OCC(CO)(CO)CO`, “inactive”; under `CO[Si](CCCNCCN)(OC)OC`, “inactive”. For `CCCCCNCCCCC`, the Potency result was “inactive”. On to `O=c1n(CCCN2CCN(c3cccc(Cl)c3)CC2)nc2ccccn12`, for which the Potency entry is “inactive”. For `O=C(c1ccccc1)c1ccc(O)c(O)c1O`, the Potency entry is “inactive”. Consider `CC1(C)C(=O)N(Cl)C(=O)N1Cl`, for which the Potency result was “inactive”. In the case of `Cc1cc(CC(=O)O)n(C)c1C(=O)c1ccc(Cl)cc1`, the Potency entry was “inactive”. Regarding `CC(=O)CC(=O)N(C)C`, the Potency result was “inactive”.

As to `Cc1ccc(C)c(S(=O)(=O)O)c1`, the Potency entry is “inactive”. Then `O=c1c(O)c(-c2ccc(O)c(O)c2)oc2cc(O)cc(O)c12`, with “inactive”. Then `CCCCC(CC)COC(=O)c1ccc(C(=O)OCC(CC)CCCC)cc1` (stereo not given), with “inactive”; and `OC1CCCCC1`, with “inactive”. Then `Cc1ccc(Cl)cc1`, with “inactive”; and `CC(=O)C(C)C`, with “inactive”. With `Cc1cc(C)cc(O)c1`, the Potency entry was “inactive”. Take `Cc1nnc(NS(=O)(=O)c2ccc(N)cc2)s1`: the Potency result is “inactive”. Then `C1CCCNCC1`, with “inactive”; and `CC(C)c1ccc(C(C)C)cc1`, with “inactive”; and `CCCCCCCCCCCC(=O)N(C)CC(=O)O`, with “inactive”. `Nc1cccc(N)n1`: the Potency result was “inactive”. For the compound `OCc1ccc(Cl)cc1Cl`, the Potency entry is “inactive”. With `CC(C)=CCC/C(C)=C/C=O`, the Potency result was “inactive”. `COc1ccc2cc3[n+](cc2c1OC)CCc1cc2c(cc1-3)OCO2`: the Potency entry was “inactive”. Under `CC[N+](CC)(CC(=O)Nc1c(C)cccc1C)Cc1ccccc1` stands “inactive”. As to `Nc1cccc(C(F)(F)F)c1`, the Potency entry was “inactive”. With `CCCCCCCC(=O)O`, the Potency result was “inactive”. Under `O=C1C(N(CO)C(=O)NCO)N(CO)C(=O)N1CO` (stereo not given) stands “inactive”; under `CS(=O)(=O)c1ccc(Cl)cc1`, “inactive”; under `C[Si](C)(C)N[Si](C)(C)C`, “inactive”. As to `Clc1cccc(Cl)c1NC1=NCCN1`, the Potency result was “inactive”. Take `CCOC(=O)c1ccc(O)cc1`: the Potency entry is “inactive”. Under `CCCN(CCC)C(=O)SCC` stands “inactive”. Regarding `Oc1ccc(Cc2ccccc2O)cc1`, the Potency result was “inactive”.

On to `c1cnc2c(c1)ccc1cccnc12`, for which the Potency entry was “inactive”. Under `O=Cc1ccc(CO)o1` stands “inactive”.
